Assay results reported in the supplement of paper PMC10849652.
Of roughly 8,800 targets only a part is listed; those with a hit were picked by preference. About 0.5% of all pairs of compound and target were hits.

Legend:
Experiment in all cases: log2 fold change, soluble protein after heating vs DMSO (PISA); higher = thermal stabilisation; K562 lysate, 10 uM; active = over 0.2 and 3.5 SD of the protein, either way, in both replicates (recomputed)
alvocidib = compound: CN1CC[C@H](c2c(O)cc(O)c3c(=O)cc(-c4ccccc4Cl)oc23)[C@H](O)C1 [alvocidib]
Method in brief: (§1)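 The values are log-two fold changes in thermal stability compared with solvent controls and come from duplicates. They were obtained by TMTpro 16plex LC-MS/MS, with channel sums equalised, on the supernatant after 21,000xg for 90 min. That supernatant came from crude K562 extract at 1 mg/mL protein treated with 10 μM compound for 30 min, heated for 3 min across 48°C-58°C, pooled and brought to 0.5% NP-40 at 4°C.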

Tubastatin A = compound: CN1CCc2c(c3ccccc3n2Cc2ccc(C(=O)NO)cc2)C1 [Tubastatin A]
Method in brief: as §1

[1] = compound: CNC(=O)C1=CC=CC=C1NC2=NC(=NC=C2Cl)NC3=C(C=C(C=C3)N4CCOCC4)OC
Method in brief: as §1

defactinib = compound: CNC(=O)c1ccc(Nc2ncc(C(F)(F)F)c(NCc3nccnc3N(C)S(C)(=O)=O)n2)cc1 [defactinib]
Method in brief: as §1

[2] = compound: CNc1nc(-c2ccc3c(N)n[nH]c3c2)cc(N2C[C@@H](C(=O)NC3CCCCC3)CC[C@H]2C)n1
Method in brief: as §1

encorafenib = compound: COC(=O)N[C@@H](C)CNc1nccc(-c2cn(C(C)C)nc2-c2cc(Cl)cc(NS(C)(=O)=O)c2F)n1 [encorafenib]
Method in brief: as §1

[3] = compound: COC(=O)[C@H](CCSC)NC(=O)C1=C(C=C(C=C1)NC[C@H](CS)N)C2=CC=CC=C2
Method in brief: as §1

alisertib = compound: COc1cc(Nc2ncc3c(n2)-c2ccc(Cl)cc2C(c2c(F)cccc2OC)=NC3)ccc1C(=O)O [alisertib]
Method in brief: as §1

[4] = compound: COc1cc2nc(-c3cc(F)ccc3O)nc(N[C@@H]3CNC[C@H]3C(C)(C)O)c2cc1OC
Method in brief: as §1

gefitinib = compound: COc1cc2ncnc(Nc3ccc(F)c(Cl)c3)c2cc1OCCCN1CCOCC1 [gefitinib]
Method in brief: as §1

lapatinib = compound: CS(=O)(=O)CCNCc1ccc(-c2ccc3ncnc(Nc4ccc(OCc5cccc(F)c5)c(Cl)c4)c3c2)o1 [lapatinib]
Method in brief: as §1

pictilisib = compound: CS(=O)(=O)N1CCN(Cc2cc3nc(-c4cccc5[nH]ncc45)nc(N4CCOCC4)c3s2)CC1 [pictilisib]
Method in brief: as §1

crizotinib = compound: C[C@@H](Oc1cc(-c2cnn(C3CCNCC3)c2)cnc1N)c1c(Cl)ccc(F)c1Cl [crizotinib]
Method in brief: as §1

[5] = compound: C[C@H](C1=CC=C(C=C1)C(=O)NC2=C3C=CNC3=NC=C2)N
Method in brief: as §1

duvelisib = compound: C[C@H](Nc1ncnc2nc[nH]c12)c1cc2cccc(Cl)c2c(=O)n1-c1ccccc1 [duvelisib]
Method in brief: as §1

gandotinib = compound: Cc1cc(Nc2cc(CN3CCOCC3)c3nc(C)c(Cc4ccc(Cl)cc4F)n3n2)n[nH]1 [gandotinib]
Method in brief: as §1

tozasertib = compound: Cc1cc(Nc2cc(N3CCN(C)CC3)nc(Sc3ccc(NC(=O)C4CC4)cc3)n2)n[nH]1 [tozasertib]
Method in brief: as §1

doramapimod = compound: Cc1ccc(-n2nc(C(C)(C)C)cc2NC(=O)Nc2ccc(OCCN3CCOCC3)c3ccccc23)cc1 [doramapimod]
Method in brief: as §1

bafetinib = compound: Cc1ccc(NC(=O)c2ccc(CN3CC[C@H](N(C)C)C3)c(C(F)(F)F)c2)cc1Nc1nccc(-c2cncnc2)n1 [bafetinib]
Method in brief: as §1

[6] = compound: Cc1cccc(CC(=O)N2CCc3c2ccc(-c2cn(C)c4ncnc(N)c24)c3F)n1
Method in brief: as §1

Measured: log2 fold change

FREM2 (UniProt Q5SZK8)
UniProt Q5SZK8, sequence (Q5SZK8 whole entry, looked up): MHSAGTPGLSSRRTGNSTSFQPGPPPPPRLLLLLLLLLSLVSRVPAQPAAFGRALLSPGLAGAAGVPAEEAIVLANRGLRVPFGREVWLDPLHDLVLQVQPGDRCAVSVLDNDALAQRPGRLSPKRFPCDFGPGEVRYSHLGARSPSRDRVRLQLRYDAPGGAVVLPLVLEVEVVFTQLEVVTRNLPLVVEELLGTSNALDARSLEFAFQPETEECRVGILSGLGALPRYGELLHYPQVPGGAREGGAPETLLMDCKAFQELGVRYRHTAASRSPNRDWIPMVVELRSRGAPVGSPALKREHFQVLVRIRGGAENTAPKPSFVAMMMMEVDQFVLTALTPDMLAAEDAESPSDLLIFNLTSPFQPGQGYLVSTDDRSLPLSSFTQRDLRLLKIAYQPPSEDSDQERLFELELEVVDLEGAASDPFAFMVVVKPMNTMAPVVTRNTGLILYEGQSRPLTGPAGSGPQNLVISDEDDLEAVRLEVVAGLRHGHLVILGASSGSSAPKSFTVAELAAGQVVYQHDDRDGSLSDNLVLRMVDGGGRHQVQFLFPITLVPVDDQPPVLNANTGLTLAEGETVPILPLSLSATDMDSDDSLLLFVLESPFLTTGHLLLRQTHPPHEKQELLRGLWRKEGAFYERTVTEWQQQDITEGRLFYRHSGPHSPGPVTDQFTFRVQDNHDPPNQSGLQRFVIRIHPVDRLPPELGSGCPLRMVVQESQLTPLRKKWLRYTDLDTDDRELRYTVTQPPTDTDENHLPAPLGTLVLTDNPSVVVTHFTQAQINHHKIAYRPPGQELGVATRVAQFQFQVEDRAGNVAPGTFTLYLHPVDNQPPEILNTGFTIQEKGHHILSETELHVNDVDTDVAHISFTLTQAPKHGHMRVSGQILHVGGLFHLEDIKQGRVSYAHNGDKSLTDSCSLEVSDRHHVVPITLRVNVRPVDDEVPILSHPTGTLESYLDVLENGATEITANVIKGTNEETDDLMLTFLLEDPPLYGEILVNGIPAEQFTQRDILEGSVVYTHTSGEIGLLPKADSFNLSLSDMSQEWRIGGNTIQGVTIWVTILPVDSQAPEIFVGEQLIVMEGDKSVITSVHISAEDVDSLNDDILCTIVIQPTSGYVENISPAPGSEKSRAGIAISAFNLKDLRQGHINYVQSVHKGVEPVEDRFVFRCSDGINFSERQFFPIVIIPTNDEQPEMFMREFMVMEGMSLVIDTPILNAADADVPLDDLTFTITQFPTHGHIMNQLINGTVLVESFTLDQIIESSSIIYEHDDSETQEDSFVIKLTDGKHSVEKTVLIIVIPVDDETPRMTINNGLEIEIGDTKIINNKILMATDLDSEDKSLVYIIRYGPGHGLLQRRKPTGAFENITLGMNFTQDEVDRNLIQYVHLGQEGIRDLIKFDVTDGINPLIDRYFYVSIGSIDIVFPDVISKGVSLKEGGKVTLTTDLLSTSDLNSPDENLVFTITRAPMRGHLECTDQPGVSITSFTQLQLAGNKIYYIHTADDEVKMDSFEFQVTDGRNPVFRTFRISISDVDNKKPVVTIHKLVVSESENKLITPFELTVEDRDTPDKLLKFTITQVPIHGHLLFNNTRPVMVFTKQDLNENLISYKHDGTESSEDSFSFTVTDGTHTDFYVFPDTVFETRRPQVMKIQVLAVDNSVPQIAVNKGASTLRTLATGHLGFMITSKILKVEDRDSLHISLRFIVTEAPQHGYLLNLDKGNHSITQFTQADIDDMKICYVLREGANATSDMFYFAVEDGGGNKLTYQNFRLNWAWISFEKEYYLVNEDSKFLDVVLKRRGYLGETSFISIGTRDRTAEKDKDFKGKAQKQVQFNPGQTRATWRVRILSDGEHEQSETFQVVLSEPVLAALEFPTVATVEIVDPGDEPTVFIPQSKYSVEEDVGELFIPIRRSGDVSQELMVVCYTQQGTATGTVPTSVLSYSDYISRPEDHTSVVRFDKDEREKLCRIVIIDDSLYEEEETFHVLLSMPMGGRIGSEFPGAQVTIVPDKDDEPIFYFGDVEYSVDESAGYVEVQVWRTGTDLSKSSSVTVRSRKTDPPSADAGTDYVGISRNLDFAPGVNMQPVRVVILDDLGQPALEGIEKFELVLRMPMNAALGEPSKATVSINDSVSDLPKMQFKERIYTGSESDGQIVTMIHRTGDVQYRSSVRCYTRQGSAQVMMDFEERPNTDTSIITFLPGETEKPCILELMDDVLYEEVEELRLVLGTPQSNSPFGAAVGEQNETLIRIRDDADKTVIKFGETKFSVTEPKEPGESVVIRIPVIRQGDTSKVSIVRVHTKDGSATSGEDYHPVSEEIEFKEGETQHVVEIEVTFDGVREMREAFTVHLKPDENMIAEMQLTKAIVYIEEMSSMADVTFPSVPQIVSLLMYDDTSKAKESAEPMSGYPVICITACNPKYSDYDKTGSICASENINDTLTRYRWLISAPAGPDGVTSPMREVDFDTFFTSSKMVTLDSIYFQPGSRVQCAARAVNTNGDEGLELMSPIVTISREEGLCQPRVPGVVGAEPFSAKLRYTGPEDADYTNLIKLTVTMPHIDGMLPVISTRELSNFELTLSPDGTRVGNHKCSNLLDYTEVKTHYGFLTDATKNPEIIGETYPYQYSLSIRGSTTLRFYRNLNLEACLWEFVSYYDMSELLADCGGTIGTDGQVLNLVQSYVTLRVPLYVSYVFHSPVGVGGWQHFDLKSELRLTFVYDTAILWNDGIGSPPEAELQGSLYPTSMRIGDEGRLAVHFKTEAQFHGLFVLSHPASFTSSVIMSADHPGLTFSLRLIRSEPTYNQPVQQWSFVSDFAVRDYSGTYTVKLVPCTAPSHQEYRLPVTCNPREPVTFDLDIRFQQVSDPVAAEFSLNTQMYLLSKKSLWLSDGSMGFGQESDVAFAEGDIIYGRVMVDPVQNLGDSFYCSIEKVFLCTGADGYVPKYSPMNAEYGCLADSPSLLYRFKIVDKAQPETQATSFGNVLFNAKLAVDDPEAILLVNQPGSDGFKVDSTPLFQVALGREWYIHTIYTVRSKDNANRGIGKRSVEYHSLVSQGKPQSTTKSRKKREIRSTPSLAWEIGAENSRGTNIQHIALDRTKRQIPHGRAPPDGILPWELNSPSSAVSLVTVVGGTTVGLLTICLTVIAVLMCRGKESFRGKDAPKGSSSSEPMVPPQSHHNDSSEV
active: [5] -0.318
inactive: alvocidib -0.114 | Tubastatin A 0.068 | [1] -0.034 | defactinib -0.005 | [2] -0.038 | encorafenib 0.031 | [3] -0.022 | alisertib 0.098 | [4] -0.013 | gefitinib 0.164 | lapatinib -0.077 | pictilisib 0.046 | crizotinib -0.095 | duvelisib 0.06 | gandotinib 0.172 | tozasertib 0.104 | doramapimod 0.07 | bafetinib -0.135 | [6] 0.218

EWSR1 isoform 5 (UniProt Q01844)
inactive: alvocidib -0.002 | Tubastatin A 0.101 | [1] -0.017 | defactinib -0.011 | [2] 0.021 | encorafenib -0.022 | [3] -0.036 | alisertib 0.049 | [4] -0.005 | gefitinib -0.003 | lapatinib -0.008 | pictilisib 0.021 | crizotinib 0.048 | [5] -0.07 | duvelisib -0.047 | gandotinib 0.061 | tozasertib -0.016 | doramapimod -0.025 | bafetinib 0.031 | [6] 0.009

GABPB1 (UniProt Q06547)
UniProt Q06547, sequence (Q06547 whole entry, looked up): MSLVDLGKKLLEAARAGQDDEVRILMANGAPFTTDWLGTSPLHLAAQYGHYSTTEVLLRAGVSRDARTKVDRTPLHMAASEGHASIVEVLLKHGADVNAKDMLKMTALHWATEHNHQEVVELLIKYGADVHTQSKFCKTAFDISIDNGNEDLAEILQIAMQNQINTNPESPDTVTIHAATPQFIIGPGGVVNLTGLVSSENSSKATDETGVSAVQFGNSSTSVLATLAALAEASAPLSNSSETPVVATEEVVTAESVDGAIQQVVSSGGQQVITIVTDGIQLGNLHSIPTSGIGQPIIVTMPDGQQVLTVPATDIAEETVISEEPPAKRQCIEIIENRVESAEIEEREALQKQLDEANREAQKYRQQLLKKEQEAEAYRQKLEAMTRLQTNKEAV
inactive: alvocidib 0.181 | Tubastatin A -0.001 | [1] -0.028 | defactinib 0.005 | [2] 0 | encorafenib 0.036 | [3] 0.097 | alisertib -0.016 | [4] -0.043 | gefitinib 0.024 | lapatinib -0.042 | pictilisib -0.052 | crizotinib 0.021 | [5] 0.192 | duvelisib 0.018 | gandotinib -0.194 | tozasertib -0.004 | doramapimod 0.026 | bafetinib -0.071 | [6] -0.082

DST (UniProt Q03001)
inactive: alvocidib -0.047 | Tubastatin A 0.033 | [1] -0.003 | defactinib -0.094 | [2] 0.114 | encorafenib 0.018 | [3] 0.048 | alisertib 0.003 | [4] 0.033 | gefitinib 0.046 | lapatinib -0.019 | pictilisib 0.015 | crizotinib -0.02 | [5] -0.17 | duvelisib 0.018 | gandotinib 0.101 | tozasertib 0.024 | doramapimod 0.023 | bafetinib -0.137 | [6] 0.246

GFPT1 (UniProt Q06210)
inactive: alvocidib 0.022 | Tubastatin A -0.075 | [1] 0.011 | defactinib 0.01 | [2] 0.012 | encorafenib -0.012 | [3] 0.134 | alisertib 0.005 | [4] 0.007 | gefitinib -0.013 | lapatinib -0.001 | pictilisib -0.026 | crizotinib -0.033 | [5] 0.009 | duvelisib -0.002 | gandotinib -0.066 | tozasertib -0.013 | doramapimod -0.001 | bafetinib -0.031 | [6] 0.007

EXOC1 (UniProt Q9NV70)
inactive: alvocidib 0.01 | Tubastatin A -0.139 | [1] 0.006 | defactinib 0.022 | [2] -0.086 | encorafenib 0.014 | [3] 0.012 | alisertib 0.007 | [4] -0.015 | gefitinib 0.015 | lapatinib -0.013 | pictilisib 0.029 | crizotinib -0.041 | [5] 0.04 | duvelisib 0.016 | gandotinib -0.186 | tozasertib -0.004 | doramapimod 0.023 | bafetinib -0.04 | [6] 0.024

EP400 isoform 5 (UniProt Q96L91)
inactive: alvocidib 0.015 | Tubastatin A -0.022 | [1] 0.037 | defactinib 0.01 | [2] 0.035 | encorafenib -0.028 | [3] 0.068 | alisertib 0.004 | [4] 0.023 | gefitinib -0.055 | lapatinib 0.052 | pictilisib -0.068 | crizotinib -0.04 | [5] -0.018 | duvelisib -0.036 | gandotinib -0.012 | tozasertib -0.041 | doramapimod 0.02 | bafetinib -0.053 | [6] -0.011

EGLN1 (UniProt Q9GZT9)
UniProt Q9GZT9, sequence (Q9GZT9 whole entry, looked up): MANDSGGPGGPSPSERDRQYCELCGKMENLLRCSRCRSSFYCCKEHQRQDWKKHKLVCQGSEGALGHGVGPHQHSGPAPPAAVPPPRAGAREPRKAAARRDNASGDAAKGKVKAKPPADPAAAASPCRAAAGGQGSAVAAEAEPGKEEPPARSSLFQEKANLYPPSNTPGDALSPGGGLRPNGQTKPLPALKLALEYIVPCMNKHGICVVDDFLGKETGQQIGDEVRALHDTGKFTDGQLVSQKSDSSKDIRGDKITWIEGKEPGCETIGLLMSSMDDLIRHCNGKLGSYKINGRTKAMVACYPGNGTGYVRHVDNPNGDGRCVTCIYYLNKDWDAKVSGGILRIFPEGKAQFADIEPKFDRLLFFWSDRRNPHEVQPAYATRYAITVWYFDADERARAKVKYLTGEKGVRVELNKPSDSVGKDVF
inactive: alvocidib -0.017 | Tubastatin A -0.088 | [1] 0.025 | defactinib 0.033 | [2] -0.026 | encorafenib 0 | [3] 0.091 | alisertib 0.009 | [4] 0.022 | gefitinib -0.003 | lapatinib -0.075 | pictilisib 0.031 | crizotinib -0.018 | [5] 0.037 | duvelisib 0.199 | gandotinib -0.036 | tozasertib 0.034 | doramapimod 0.006 | bafetinib 0.001 | [6] -0.055

ERCC4 (UniProt Q92889)
active: [5] -0.544
inactive: alvocidib -0.268 | Tubastatin A -0.021 | [1] 0.058 | defactinib 0.101 | [2] -0.029 | encorafenib -0.065 | [3] -0.001 | alisertib 0.047 | [4] 0.024 | gefitinib 0.044 | lapatinib -0.023 | pictilisib -0.013 | crizotinib -0.031 | duvelisib 0.003 | gandotinib 0.054 | tozasertib -0.059 | doramapimod 0.087 | bafetinib -0.101 | [6] 0.159

EED, A0A5F9ZI63
inactive: alvocidib -0.007 | Tubastatin A -0.026 | [1] 0.039 | defactinib 0.003 | [2] 0.036 | encorafenib 0.004 | [3] 0.063 | alisertib -0.01 | [4] 0.013 | gefitinib -0.025 | lapatinib 0.047 | pictilisib -0.014 | crizotinib -0.001 | [5] -0.041 | duvelisib -0.006 | gandotinib 0.022 | tozasertib -0.01 | doramapimod 0.006 | bafetinib 0.033 | [6] 0.076

FADS1, A0A0A0MR51
inactive: alvocidib 0.03 | Tubastatin A 0.1 | [1] 0.158 | defactinib 0.084 | [2] 0.011 | encorafenib -0.055 | [3] 0.03 | alisertib -0.008 | [4] -0.067 | gefitinib -0.001 | lapatinib 0.203 | pictilisib -0.087 | crizotinib -0.003 | [5] -0.024 | duvelisib -0.029 | tozasertib 0.041 | doramapimod 0.018 | bafetinib 0.027 | [6] 0.083
active: gandotinib 0.559

DUS2 (UniProt Q9NX74)
active: [3] 0.352
inactive: alvocidib 0.056 | Tubastatin A -0.084 | [1] 0.013 | defactinib 0.016 | [2] -0.045 | encorafenib -0.027 | alisertib -0.007 | [4] 0.013 | gefitinib 0.026 | lapatinib -0.033 | pictilisib 0.04 | crizotinib 0.041 | [5] -0.032 | duvelisib 0.018 | gandotinib -0.051 | tozasertib 0.011 | doramapimod -0.01 | bafetinib -0.017 | [6] -0.009

ELF2 (UniProt Q15723)
UniProt Q15723, sequence (Q15723 whole entry, looked up): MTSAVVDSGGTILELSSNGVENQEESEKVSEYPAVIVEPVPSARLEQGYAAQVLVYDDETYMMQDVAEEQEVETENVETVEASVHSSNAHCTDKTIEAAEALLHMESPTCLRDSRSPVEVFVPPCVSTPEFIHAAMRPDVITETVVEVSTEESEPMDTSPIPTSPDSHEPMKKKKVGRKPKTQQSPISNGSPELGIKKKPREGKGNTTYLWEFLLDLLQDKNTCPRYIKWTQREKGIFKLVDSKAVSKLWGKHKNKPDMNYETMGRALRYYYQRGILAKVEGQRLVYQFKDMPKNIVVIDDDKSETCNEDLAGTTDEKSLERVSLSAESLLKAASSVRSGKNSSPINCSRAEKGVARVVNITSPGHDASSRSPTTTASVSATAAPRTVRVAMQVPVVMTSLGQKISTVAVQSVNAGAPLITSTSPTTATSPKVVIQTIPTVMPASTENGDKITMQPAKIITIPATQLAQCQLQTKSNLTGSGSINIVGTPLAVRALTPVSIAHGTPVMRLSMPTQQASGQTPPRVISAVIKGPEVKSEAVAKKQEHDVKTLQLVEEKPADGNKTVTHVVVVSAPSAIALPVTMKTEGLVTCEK
active: lapatinib 0.256
inactive: alvocidib 0.023 | Tubastatin A 0.016 | [1] 0.024 | defactinib -0.013 | [2] -0.062 | encorafenib 0.028 | [3] 0.038 | alisertib -0.101 | [4] -0.06 | gefitinib 0.047 | pictilisib 0.039 | crizotinib -0.085 | [5] 0.033 | duvelisib 0.072 | gandotinib -0.046 | tozasertib -0.033 | doramapimod -0.042 | bafetinib -0.119 | [6] -0.075

DYRK1A (UniProt Q13627)
inactive: alvocidib 0.106 | Tubastatin A -0.088 | [1] 0.113 | defactinib 0.016 | [2] -0.034 | encorafenib 0.024 | [3] 0.002 | alisertib -0.008 | [4] 0.017 | gefitinib 0.007 | lapatinib -0.024 | pictilisib -0.003 | crizotinib 0.018 | [5] 0.055 | duvelisib -0.021 | gandotinib -0.012 | tozasertib 0.03 | doramapimod -0.06 | bafetinib -0.028 | [6] -0.021

GEMIN2 (UniProt O14893)
UniProt O14893, sequence (O14893 whole entry, looked up): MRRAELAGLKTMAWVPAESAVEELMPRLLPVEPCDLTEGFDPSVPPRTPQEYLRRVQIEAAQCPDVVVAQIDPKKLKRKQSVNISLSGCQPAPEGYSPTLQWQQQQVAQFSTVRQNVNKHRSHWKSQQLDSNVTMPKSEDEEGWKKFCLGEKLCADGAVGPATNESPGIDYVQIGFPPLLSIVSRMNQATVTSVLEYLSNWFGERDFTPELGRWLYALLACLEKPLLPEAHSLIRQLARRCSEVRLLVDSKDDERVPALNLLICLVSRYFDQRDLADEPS
inactive: alvocidib 0.034 | Tubastatin A -0.053 | [1] 0.001 | defactinib -0.006 | [2] 0.013 | encorafenib 0.095 | [3] -0.009 | alisertib -0.017 | [4] 0.009 | gefitinib -0.1 | lapatinib -0.025 | pictilisib -0.029 | crizotinib 0.059 | [5] -0.12 | duvelisib 0.075 | gandotinib 0 | tozasertib -0.021 | doramapimod -0.092 | bafetinib -0.053 | [6] 0.139

ERAL1 (UniProt O75616)
active: gandotinib 0.321
inactive: alvocidib 0.005 | Tubastatin A -0.151 | [1] -0.03 | defactinib 0.027 | [2] -0.015 | encorafenib -0.018 | [3] 0.058 | alisertib -0.008 | [4] 0.016 | gefitinib 0.02 | lapatinib 0.075 | pictilisib -0.025 | crizotinib -0.035 | [5] -0.152 | duvelisib 0.014 | tozasertib 0.041 | doramapimod 0.006 | bafetinib -0.079 | [6] 0.03
